Measured values: PubChem BioAssay (NCATS)
Records with an inconclusive call do not appear. The source made the active and inactive calls. Unless noted, the call rests on the fitted dose curve; in most records, active means well fitted curve in either direction with a large enough effect (not every such curve was filed as active); inconclusive means small, poorly fitted or top-dose-only effect, or another doubt; inactive means flat fitted curve, though single readings scatter.

Experiments:
[1] = molecular target: Lysosomal acid glucosylceramidase (Homo sapiens) (UniProt P04062); test: Glucocerebrosidase-p2 (AID 348; in the data active means potency below about 10 µM; further: potency means the concentration at half of the fitted maximal effect); details: purified GBA, blue fluorogenic substrate, 40 min
Chain of Lysosomal acid glucosylceramidase (Homo sapiens) (P04062 whole entry, looked up): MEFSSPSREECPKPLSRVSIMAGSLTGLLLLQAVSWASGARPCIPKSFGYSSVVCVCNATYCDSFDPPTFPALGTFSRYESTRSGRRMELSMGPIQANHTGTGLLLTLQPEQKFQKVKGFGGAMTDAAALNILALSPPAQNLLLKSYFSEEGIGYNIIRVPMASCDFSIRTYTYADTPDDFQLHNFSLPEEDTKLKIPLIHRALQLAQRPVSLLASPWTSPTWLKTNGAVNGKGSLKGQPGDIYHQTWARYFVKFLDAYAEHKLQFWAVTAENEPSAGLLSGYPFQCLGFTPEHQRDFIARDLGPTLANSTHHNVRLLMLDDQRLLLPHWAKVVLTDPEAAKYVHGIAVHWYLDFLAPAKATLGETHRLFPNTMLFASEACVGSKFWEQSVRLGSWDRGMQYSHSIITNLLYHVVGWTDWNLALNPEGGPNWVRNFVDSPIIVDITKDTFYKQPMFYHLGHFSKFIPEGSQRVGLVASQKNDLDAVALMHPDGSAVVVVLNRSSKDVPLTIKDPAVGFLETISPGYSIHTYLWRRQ
Method in brief: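 Compounds titrated from 0.6 nM upwards against 0.2 nM enzyme in pH 5.9 citric acid/KH2PO4, taurocholate, tween-20; blue fluorogenic substrate 80 uM, 40 min room temperature, stopped and read Ex 365/Em 440 for AC50.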

[2] = AP1 Signaling Pathway (AID 357); details: ME-180 AP-1-bla reporter, EGF-induced, beta-lactamase ratio, 5 h; at 7.69 µM (top of the series) unless noted;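 further: ME-180 reporter cells stimulated with EGF at its EC50 level; on the % scale 0 is the no-effect control and ±100 the full control effect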
Method in brief: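 Modulation of EGF-driven AP-1 transcription was assessed with a beta-lactamase reporter in ME-180 cells. Compound and EC50 EGF were co-incubated 5 hours at 37 °C before 2.5-hour CCF4 loading at room temperature and dual-emission reading.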

[3] = molecular target: Cytochrome P450 1A2 (Homo sapiens) (UniProt P05177); test: p450-cyp1a2 (AID 410; calls by dose curve; further: potency means the concentration at half of the fitted maximal effect;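 on activity change, negative = inhibition: -100% = full effect of reference inhibitor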); details: recombinant CYP1A2, luciferin-ME demethylation, luminescence; series mostly up to 57 µM
Chain of Cytochrome P450 1A2 (Homo sapiens) (P05177 whole entry, looked up): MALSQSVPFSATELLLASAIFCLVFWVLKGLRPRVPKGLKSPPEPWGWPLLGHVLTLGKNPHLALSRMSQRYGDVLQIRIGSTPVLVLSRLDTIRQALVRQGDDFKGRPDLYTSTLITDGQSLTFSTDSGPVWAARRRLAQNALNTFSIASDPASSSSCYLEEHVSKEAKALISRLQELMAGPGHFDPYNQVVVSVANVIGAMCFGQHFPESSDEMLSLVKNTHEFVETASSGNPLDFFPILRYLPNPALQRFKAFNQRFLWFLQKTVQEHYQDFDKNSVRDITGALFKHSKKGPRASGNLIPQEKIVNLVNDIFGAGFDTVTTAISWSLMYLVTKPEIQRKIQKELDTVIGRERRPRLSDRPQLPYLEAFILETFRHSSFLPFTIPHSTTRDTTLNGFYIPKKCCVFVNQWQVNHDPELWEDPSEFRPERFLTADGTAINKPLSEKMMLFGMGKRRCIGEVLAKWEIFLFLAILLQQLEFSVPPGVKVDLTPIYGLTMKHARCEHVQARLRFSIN
Method in brief: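 Luminescent readout of luciferin formed from Luciferin-ME by human CYP1A2; data normalized against complete inhibition by 57 uM furafylline. Enzyme 20nM, substrate 100uM at Km, 100mM KPO4 buffer, 60 min reaction at room temperature.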

[4] = NFAT Signaling Pathway (AID 444); details: Jurkat NFAT-bla M1, carbachol, beta-lactamase ratio, 5 h; at 7.69 µM (top of the series) unless noted;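 further: carbachol stimulus at about its EC50 of 1 µM final; on the % scale 0 is the no-effect control and ±100 the full control effect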
Method in brief: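 Jurkat cells carrying an NFAT-driven β-lactamase reporter and co-transfected muscarinic M1 receptor were treated with compound plus carbachol (1 uM final, an EC50 level) for 5 h at 37 °C. CCF4 loading followed for 1 h at RT; 460/530 nm ratio gave %activity.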

[5] = Stat Signaling Pathway (AID 446); details: ME-180 SIE beta-lactamase reporter, IL-6 stimulated, 5 h; at 7.69 µM (top of the series) unless noted;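 further: ME-180 cervical cancer cells given 40 pM IL-6 alongside compound; SIE-controlled beta-lactamase reporter measured as 460/530 nm FRET emission ratio; on the % scale 0 is the no-effect control and ±100 the full control effect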
Method in brief: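 IL-6/STAT signaling read in ME-180 cells via an SIE beta-lactamase reporter. Stimulus was 40 pM IL-6 (its AC50) for 5 hrs, so both activation and inhibition register.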

[6] = molecular target: Glucocorticoid receptor (Homo sapiens) (UniProt P04150); test: GR-GFP Redistribution (AID 450;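 active means compounds whose dose series gives a full or clear partial fitted curve of increased nuclear translocation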; further: potency means the concentration at half of the fitted maximal effect); details: U2OS GR-GFP nuclear translocation, laser cytometry, 2 h
Chain of Glucocorticoid receptor (Homo sapiens) (P04150 whole entry, looked up, the tested form may be a part): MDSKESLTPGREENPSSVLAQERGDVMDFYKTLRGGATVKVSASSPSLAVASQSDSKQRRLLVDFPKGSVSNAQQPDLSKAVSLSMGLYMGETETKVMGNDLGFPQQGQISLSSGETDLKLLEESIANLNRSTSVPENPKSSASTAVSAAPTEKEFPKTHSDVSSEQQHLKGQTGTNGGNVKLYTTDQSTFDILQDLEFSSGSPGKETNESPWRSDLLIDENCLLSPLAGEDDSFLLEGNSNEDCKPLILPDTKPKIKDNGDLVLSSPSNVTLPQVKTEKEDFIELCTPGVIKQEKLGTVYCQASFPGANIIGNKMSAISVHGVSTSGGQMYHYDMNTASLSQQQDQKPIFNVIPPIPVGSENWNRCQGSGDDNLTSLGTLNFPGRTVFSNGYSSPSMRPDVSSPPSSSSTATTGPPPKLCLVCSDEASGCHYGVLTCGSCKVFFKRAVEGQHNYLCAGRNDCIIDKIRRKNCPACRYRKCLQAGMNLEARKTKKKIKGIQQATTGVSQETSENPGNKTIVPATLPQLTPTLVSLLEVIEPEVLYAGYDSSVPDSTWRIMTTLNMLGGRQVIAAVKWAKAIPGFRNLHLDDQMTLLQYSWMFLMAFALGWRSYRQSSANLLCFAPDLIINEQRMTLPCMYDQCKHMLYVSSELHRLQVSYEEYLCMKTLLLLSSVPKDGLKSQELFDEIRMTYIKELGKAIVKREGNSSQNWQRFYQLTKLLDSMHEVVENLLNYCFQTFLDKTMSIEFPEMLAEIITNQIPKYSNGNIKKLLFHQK

[7] = molecular target: Glucocorticoid receptor (Homo sapiens) (UniProt P04150); test: GR-EFC Redistribution (AID 451; calls by dose curve; further: potency means the concentration at half of the fitted maximal effect); details: CHO-K1 GR-EFC translocation, beta-gal luminescence, 2 h
Method in brief: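 CHO-K1 cells stably expressing nuclear-localized β-gal enzyme acceptor and GR fused C-terminally to the enzyme donor fragment; ligand-driven nuclear translocation restores β-gal by complementation. Compounds titrated up to 46 uM final, 2 h at 37 °C; luminescence read.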

[8] = molecular target: Mitogen-activated protein kinase 10 (Mus musculus) (UniProt Q61831); test: JNK3 AlphaScreen Assay (AID 530); details: JNK3 lysate, c-Jun phosphorylation; series mostly up to 57.1 µM;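 further: kinase came from lysate of stimulated human HepG2 cells; signal reports phosphorylation of biotinylated GST-cJun 1-79 at Ser73 with 10 µM ATP; on the % scale 0 is the no-effect control and ±100 the full control effect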
Method in brief: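 Inhibitors reduce antibody binding to phosphorylated biotin-cJun, lowering AlphaScreen luminescence. Lysates from HepG2 cells pre-activated by IL-1beta plus TNF-alpha supplied JNK3; compounds were titrated.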

[9] = molecular target: 3',5'-cyclic-AMP phosphodiesterase 4B (Homo sapiens) (UniProt Q07343); test: qHTS Assay for Inhibitors of PDE-IV (AID 607; active means well fitted activation curve with a large enough effect in the main read-out, with a control signal flat, not every such curve was filed as active; further: % of control where 0% means no effect); details: HEK293 ACTOne CNG channel cells, membrane potential fluorescence; series mostly up to 22.9 µM
Chain of 3',5'-cyclic-AMP phosphodiesterase 4B (Homo sapiens) (Q07343 whole entry, looked up): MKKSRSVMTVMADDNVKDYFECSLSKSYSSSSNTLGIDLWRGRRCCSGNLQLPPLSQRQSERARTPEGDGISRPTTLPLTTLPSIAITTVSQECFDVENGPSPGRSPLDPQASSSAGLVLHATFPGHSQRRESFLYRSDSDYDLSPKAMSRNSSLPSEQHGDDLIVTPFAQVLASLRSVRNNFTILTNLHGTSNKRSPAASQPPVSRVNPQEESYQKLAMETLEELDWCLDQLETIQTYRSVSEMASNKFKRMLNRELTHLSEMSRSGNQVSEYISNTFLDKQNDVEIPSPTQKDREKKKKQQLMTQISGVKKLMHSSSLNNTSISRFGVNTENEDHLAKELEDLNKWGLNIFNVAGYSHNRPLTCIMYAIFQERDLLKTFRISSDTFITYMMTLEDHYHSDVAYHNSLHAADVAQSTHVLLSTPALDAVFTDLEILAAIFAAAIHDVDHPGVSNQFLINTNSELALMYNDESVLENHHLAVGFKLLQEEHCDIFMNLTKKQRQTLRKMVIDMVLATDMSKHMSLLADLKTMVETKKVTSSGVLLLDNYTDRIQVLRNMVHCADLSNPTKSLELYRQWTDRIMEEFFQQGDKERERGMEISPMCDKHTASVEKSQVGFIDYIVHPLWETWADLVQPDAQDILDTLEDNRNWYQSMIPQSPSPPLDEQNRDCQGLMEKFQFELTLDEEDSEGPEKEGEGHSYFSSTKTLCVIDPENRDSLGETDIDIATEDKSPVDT
Method in brief: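 Live HEK293 cells with a modified cyclic nucleotide-gated (CNG) channel report intracellular cAMP via membrane-potential dye fluorescence (ex 535/em 590 nm). Endogenous PDE-IV was targeted. Compounds were tested at up to 22.9 uM final; RO 20-1724 100 uM served as control.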

[10] = molecular target: Cytochrome P450 3A4 (Homo sapiens) (UniProt P08684); test: qHTS Assay for Activators of Cytochrome P450 3A4 (AID 885; active means well fitted curve in the direction sought with a large enough effect; an effect the other way counts as inactive or inconclusive; further: nearly all actives have a fitted effect of over 65% in size); details: recombinant CYP3A4, Luciferin-PPXE luminescence, 60 min; series mostly up to 57.1 µM
Chain of Cytochrome P450 3A4 (Homo sapiens) (P08684 whole entry, looked up): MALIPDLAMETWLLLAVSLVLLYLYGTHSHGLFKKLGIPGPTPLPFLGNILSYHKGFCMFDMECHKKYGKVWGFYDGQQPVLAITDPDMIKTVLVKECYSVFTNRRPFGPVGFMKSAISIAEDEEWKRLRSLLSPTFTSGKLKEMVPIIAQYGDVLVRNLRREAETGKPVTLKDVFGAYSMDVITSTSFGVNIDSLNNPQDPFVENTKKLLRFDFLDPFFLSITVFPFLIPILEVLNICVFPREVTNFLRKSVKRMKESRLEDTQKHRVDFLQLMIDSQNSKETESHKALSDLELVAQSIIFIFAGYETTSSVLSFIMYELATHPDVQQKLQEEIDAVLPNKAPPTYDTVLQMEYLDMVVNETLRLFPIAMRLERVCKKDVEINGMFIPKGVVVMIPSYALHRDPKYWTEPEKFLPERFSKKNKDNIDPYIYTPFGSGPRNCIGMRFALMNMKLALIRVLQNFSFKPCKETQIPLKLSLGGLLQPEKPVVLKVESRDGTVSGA
Method in brief: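 Quantitative HTS format: compounds preincubated with 20nM human CYP3A4 and Luciferin-PPXE substrate at KM, reaction started by NADPH regeneration, stopped after 60 min, luciferase luminescence read 20 min later.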

[11] = Primary qHTS for small molecule stabilizers of the endoplasmic reticulum resident proteome: Secreted ER Calcium Modulated Protein (SERCaMP) assay (AID 1508630; active means well fitted curve in the direction sought with a large enough effect; an effect the other way counts as inactive or inconclusive; further: on the % scale 0 is the no-effect control and ±100 the full control effect); details: SH-SY5Y GLuc-SERCaMP (Gaussia luciferase released on ER calcium loss) secretion, thapsigargin, luminescence; series mostly up to 38.4 µM
Method in brief: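 GLuc-SERCaMP-expressing SH-SY5Y cells, pretreated 16 h with compound, are challenged with thapsigargin to empty ER calcium stores; after 4 h, coelenterazine is added directly to the medium and luminescence is imaged.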

[12] = molecular target: Cytochrome P450 2C9 (Homo sapiens) (UniProt P11712); test: qHTS Assay for Inhibitors and Substrates of Cytochrome P450 2C9 (AID 883; active means well fitted curve in the direction sought with a large enough effect; an effect the other way counts as inactive or inconclusive; further: nearly all actives have a fitted effect of over 60% in size; further: potency means the concentration at half of the fitted maximal effect); details: recombinant CYP2C9, luciferin-H luminescence, 60 min; series mostly up to 57.1 µM
Chain of Cytochrome P450 2C9 (Homo sapiens) (P11712 whole entry, looked up): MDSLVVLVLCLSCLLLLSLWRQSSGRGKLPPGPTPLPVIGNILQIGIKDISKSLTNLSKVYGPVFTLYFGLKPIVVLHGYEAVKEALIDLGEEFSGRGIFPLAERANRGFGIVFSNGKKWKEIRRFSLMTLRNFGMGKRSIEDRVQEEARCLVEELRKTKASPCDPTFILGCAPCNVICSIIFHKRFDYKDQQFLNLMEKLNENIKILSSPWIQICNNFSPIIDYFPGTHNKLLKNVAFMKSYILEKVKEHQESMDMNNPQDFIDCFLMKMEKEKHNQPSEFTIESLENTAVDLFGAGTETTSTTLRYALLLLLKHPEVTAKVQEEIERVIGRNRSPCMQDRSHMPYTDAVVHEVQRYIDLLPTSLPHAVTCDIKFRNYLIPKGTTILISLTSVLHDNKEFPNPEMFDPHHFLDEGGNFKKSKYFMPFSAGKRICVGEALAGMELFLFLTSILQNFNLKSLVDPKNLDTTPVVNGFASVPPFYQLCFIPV
Method in brief: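 CYP2C9 deoxyluciferin hydroxylation, 37C, 60 min with NADPH regeneration; 10nM enzyme, 100uM Luciferin-H (KM). Glo detection reagent stopped reaction; luminescence normalized to sulphaphenazole (57uM) full inhibition.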

[13] = qHTS Assay for Identification of Small Molecule Agonists for Hypoxia Response Element Signaling Pathway (AID 914; active means well fitted activation curve with a large enough effect in the signal ratio, with a control signal flat, not every such curve was filed as active; the % refers to the signal ratio; further: % of control where 0% means no effect); details: ME-180 (cervical carcinoma) HRE-bla reporter, beta-lactamase ratio, CoCl2, 17 h; activation: hits give high values
Method in brief: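 qHTS titration; ME-180 HRE-bla cells; EC50 CoCl2 co-treatment, 17 h at 37 degrees Celsius; CCF4 dye, ex 405nm, em 460nm and 530nm; %Activity from ratio; AC50.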

[14] = molecular target: Cytochrome P450 3A4 (Homo sapiens) (UniProt P08684); test: qHTS Assay for Inhibitors and Substrates of Cytochrome P450 3A4 (AID 884; active means well fitted curve in the direction sought with a large enough effect; an effect the other way counts as inactive or inconclusive; further: nearly all actives have a fitted effect of over 50% in size; further: potency means the concentration at half of the fitted maximal effect); details: recombinant CYP3A4, Luciferin-PPXE luminescence; series mostly up to 57.1 µM
Method in brief: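 20 nM human CYP3A4 with 25 uM Luciferin-PPXE (at KM) in 200 mM KPO4, preincubated 10 min with compound; NADPH regeneration started a 60 min RT reaction. Luciferin detected by luminescence, normalized to 57 uM ketoconazole as full inhibition.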

Cc1nc2cncnc2n(-c2ccccc2)c1=O
inactive: Potency [1] > 11.4 µM | activity change, negative = inhibition [2] -11.8% | activity change, negative = inhibition [4] -0.117% | activity, negative = inhibition [5] -12.5% | Potency [6] > 9.22 µM | Potency [7] > 46 µM | Potency [8] | Potency [9] | Potency [10] | outcome [11]
active: Potency [3] 10 µM

COc1ccc(-n2c(=O)c(-c3cn(C)c4ccccc34)nc3cncnc32)cc1
active: Potency [3] 0.316 µM
inactive: Potency [1] > 11.4 µM | activity change, negative = inhibition [2] -24.9% | activity change, negative = inhibition [4] 6.02% | activity, negative = inhibition [5] -19.8% | Potency [6] > 9.22 µM | Potency [7] > 46 µM | Potency [8] | Potency [9] | Potency [12] | Potency [10] | outcome [11]

COc1ncc2nc(CCc3ccccc3)c(=O)n(CCC#N)c2n1
active: Potency [3] 15.8 µM
inactive: Potency [1] > 11.4 µM | activity change, negative = inhibition [2] -1.07% | activity change, negative = inhibition [4] -10.8% | activity, negative = inhibition [5] -4.61% | Potency [6] > 9.22 µM | Potency [7] > 46 µM | Potency [8] | Potency [9] | activation [13] -14.7% | outcome [11]

Cn1c(=O)c(-c2ccc(F)cc2)nc2cnc(Oc3ccccc3)nc21
active: Potency [3] 0.316 µM
inactive: Potency [1] > 11.4 µM | activity change, negative = inhibition [2] 14.3% | activity change, negative = inhibition [4] 5.5% | activity, negative = inhibition [5] -0.989% | Potency [6] > 9.22 µM | Potency [7] > 46 µM | Potency [8] | Potency [9] | Potency [14] | outcome [11]

COc1ccc(-n2c(=O)cnc3cnc(Oc4cccc(Cl)c4)nc32)cc1
inactive: Potency [1] > 11.4 µM | activity change, negative = inhibition [2] -9.58% | activity change, negative = inhibition [4] 4.93% | activity, negative = inhibition [5] -9.34% | Potency [6] > 9.22 µM | Potency [7] > 46 µM | Potency [8] | Potency [9] | Potency [10] | outcome [11]
active: Potency [3] 7.94 µM

COCCn1c(=O)c(-c2cc(F)cc(F)c2)nc2cnc(Oc3cccc(Cl)c3)nc21
inactive: Potency [1] > 11.4 µM | activity change, negative = inhibition [2] 30.2% | activity change, negative = inhibition [4] -9.31% | activity, negative = inhibition [5] 24.9% | Potency [6] > 9.22 µM | Potency [7] > 46 µM | Potency [8] | Potency [9] | Potency [10] | outcome [11]
active: Potency [3] 5.01 µM | Potency [12] 3.98 µM

COc1ccc(-n2c(=O)c(C)nc3cncnc32)cc1
inactive: Potency [1] > 11.4 µM | activity change, negative = inhibition [2] -7.74% | Potency [3] | activity change, negative = inhibition [4] 7.82% | activity, negative = inhibition [5] -15.1% | Potency [6] > 9.22 µM | Potency [7] > 46 µM | Potency [8] | Potency [9] | Potency [10] | outcome [11]
active: Potency [14] 5.01 µM

COCCn1c(=O)c(-c2ccc(Cl)cc2)nc2cncnc21
inactive: Potency [1] > 11.4 µM | activity change, negative = inhibition [2] -10.8% | activity change, negative = inhibition [4] 9.96% | activity, negative = inhibition [5] 1.43% | Potency [6] > 9.22 µM | Potency [7] > 46 µM | Potency [8] | Potency [9] | Potency [10] | outcome [11]
active: Potency [3] 0.2 µM

O=c1c(-c2cccc(F)c2)nc2cncnc2n1C1CC1
active: Potency [3] 1.58 µM
inactive: Potency [1] > 11.4 µM | activity change, negative = inhibition [2] -9.05% | activity change, negative = inhibition [4] -1.62% | activity, negative = inhibition [5] 1.43% | Potency [6] > 9.22 µM | Potency [7] > 46 µM | Potency [8] | Potency [9] | Potency [10] | outcome [11]

O=c1cnc2cnc(OCc3ccccc3)nc2n1Cc1ccc(F)cc1
inactive: Potency [1] > 11.4 µM | activity change, negative = inhibition [2] -29.4% | activity change, negative = inhibition [4] -14.6% | activity, negative = inhibition [5] -21.4% | Potency [6] > 9.22 µM | Potency [7] > 46 µM | Potency [8] | Potency [10] | outcome [11]
active: Potency [3] 12.6 µM | Potency [14] 5.01 µM
